Experimental findings from PubChem BioAssay (EPA / NIEHS) are described below.

Inconclusive results are not listed. The source made the active and inactive calls. Rule for the calls: active = hit-call score of the fitted dose curve at least 0.9, where 1 is the maximum; inconclusive = response in the unintended direction; inactive = score below 0.9.

A short description of assay [1]: Tanguay_ZF_120hpf_JAW_legacy: (Legacy) Oregon State University Tanguay Lab 120 Hour Post-fertilization zebrafish Assay for Jaw Malformation (AID 2283638).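 For AC50: active means more embryos with jaw malformation than DMSO controls.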 The gist of the method: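 Dechorionated Tropical 5D wild-type zebrafish embryos, one per well, exposed statically from 6 hpf to 120 hpf at 28C in 0.64% DMSO. Jaw malformation was scored by brightfield microscopy as present or absent. It was not scored in dead embryos.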

Assay [2] in a line: Tanguay_ZF_120hpf_OTIC_legacy: (Legacy) Oregon State University Tanguay Lab 120 Hour Post-fertilization zebrafish Assay for Otic Vesicle Malformation (AID 2283639). The gist of the method:
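Wild-type zebrafish larvae, whole-embryo exposure from early stage to 120 hpf at 28C. Binary brightfield scoring of otic vesicle morphology, fitted in the positive direction against the DMSO baseline.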

A short description of assay [3]: Tanguay_ZF_120hpf_PE_legacy: (Legacy) Oregon State University Tanguay Lab 120 Hour Post-fertilization zebrafish Assay for Pericardial Edema (AID 2283640).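 For AC50: potency for increased incidence of pericardial edema versus DMSO baseline.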 In outline:
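Tropical 5D wild-type zebrafish embryos were statically exposed until 120 hpf at 28C, with 0.64% DMSO final. Pericardial edema was scored by brightfield as present or absent; endpoints were not scored in dead embryos.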

Assay [4] is described as follows: Tanguay_ZF_120hpf_BRAI_legacy: (Legacy) Oregon State University Tanguay Lab 120 Hour Post-fertilization zebrafish Assay for Brain Malformation (AID 2283641). In outline:
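Tropical 5D wild-type zebrafish embryos exposed statically until 120 hpf at 28C, 0.64% DMSO final, sealed and dark. Brain malformation scored present/absent by brightfield at 120 hpf; dead embryos excluded. Trimethyltin chloride 5uM positive control.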

Assay [5] in a line: Tanguay_ZF_120hpf_SOMI_legacy: (Legacy) Oregon State University Tanguay Lab 120 Hour Post-fertilization zebrafish Assay for Somite Malformation (AID 2283647). The gist of the method:
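Dechorionated Tropical 5D wild-type zebrafish embryos, one per well from 6 hpf, statically exposed at 28C to 120 hpf in 0.64% DMSO; somite malformation scored present/absent by brightfield; trimethyltin 5 uM positive control; dead embryos not scored.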

The nature of assay [6]: Tanguay_ZF_120hpf_PFIN_legacy: (Legacy) Oregon State University Tanguay Lab 120 Hour Post-fertilization zebrafish Assay for Pectoral Fin Malformation (AID 2283648).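 Note: each larva judged yes or no for fin defect by brightfield with dead larvae skipped.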 The gist of the method: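 Scoring of pectoral fin malformation was binary, made at 120 hpf on larvae exposed statically from 6 hpf after enzymatic chorion removal. Activity was fitted upward relative to DMSO controls at 0.64% (vol/vol).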

Assay [7] can be described thus: Tanguay_ZF_120hpf_CFIN_legacy: (Legacy) Oregon State University Tanguay Lab 120 Hour Post-fertilization zebrafish Assay for Caudal Fin Malformation (AID 2283649). The gist of the method:
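Dechorionated Tropical 5D wild-type embryos, one per well from 6 hpf, static exposure to 120 hpf at 28C in 0.64% DMSO. Caudal fin malformation scored by brightfield as present/absent; not scored in dead embryos.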

The nature of assay [8]: Tanguay_ZF_120hpf_CIRC_legacy: (Legacy) Oregon State University Tanguay Lab 120 Hour Post-fertilization zebrafish Assay for Circulatory Malformation (AID 2283651). The gist of the method:
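Binary circulatory-malformation call at 120 hpf via brightfield imaging, relative to DMSO controls. Embryos (5D strain, chorion removed) received static, light-shielded exposure at 28C.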

A short description of assay [9]: Tanguay_ZF_120hpf_PIG_legacy: (Legacy) Oregon State University Tanguay Lab 120 Hour Post-fertilization zebrafish Assay for Pigmentation Malformation (AID 2283650). The gist of the method: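 Endpoint is incidence of abnormal pigmentation at 120 hpf in dechorionated 5D zebrafish exposed singly from 6 hpf at 28C, DMSO vehicle at 0.64%. Embryos dying by 24 or 120 hpf are excluded from scoring.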

`CCCCCCCCCCCCc1ccccc1`: the call in assay [1], in assay [2], in assay [3], in assay [4], in assay [5] and in assay [6] was inactive. In addition, the result in [7] and in [8] was inactive.
In the case of `O=C1CCCCCN1`, the result in assay [1], in assay [2], in assay [3], in assay [4], in [5] and in assay [7] was inactive. Besides, the outcome in [9] and in assay [8] was inactive.
Take `CCN(C(=O)c1cc(C)cc(OC[C@H](C)Nc2ccncc2)c1)C(C)C`: the result in assay [1], in assay [2], in [3], in [4], in assay [5] and in [6] was inactive. Besides, the call in [7], in assay [9] and in assay [8] was inactive.
With `NC(=O)NO`, the outcome in [1], in assay [2], in [3], in assay [4], in assay [6] and in assay [7] was inactive. The molecule was classed as inactive in assay [9] and in assay [8].
For the molecule `CCCCC(CC)COC(=O)c1ccc(C(=O)OCC(CC)CCCC)cc1` (configuration not stated), the call in assay [1], in assay [2], in assay [3], in [4], in assay [6] and in assay [7] was inactive. Moreover, the molecule was classed as inactive in assay [9] and in assay [8].
Consider `O=C(O)c1cccc(Oc2ccccc2)c1`, for which the molecule was called inactive in assay [1], in assay [2], in assay [3], in assay [4], in assay [6] and in [7]. Moreover, the call in assay [9] and in assay [8] was inactive.
Turning to `CCn1nc(Cc2ccccc2)cc1C1CCN(C[C@H]2C[C@H](N(C)[C@@H](C(=O)O)C(C)C)C[C@@H]2c2cccc(F)c2)CC1`, the molecule was called inactive in assay [1], in [2], in [3], in assay [4], in assay [5] and in assay [7]. Besides, the outcome in assay [9] and in assay [8] was inactive.
Take `C1=CCCC=CCCC=CCC1`: the result in assay [1], in [2], in assay [3], in assay [4], in assay [5] and in [6] was inactive. For the same molecule, the result in assay [7], in assay [9] and in [8] was inactive.
The AC50 is the midpoint of the concentration-response curve, whichever way the signal moves. On to `Nc1ccc(Nc2ccccc2)cc1`, for which the AC50 in assay [1] is 27.2 µM (active); in assay [3] it was 40 µM (active); in [4] it was 45.1 µM (active); in assay [6], 41.2 µM (active); in assay [7] it was 47 µM (active); in assay [9], 48.7 µM (active). Further, the call in assay [2] was inactive.
For `O=C(CCCCCCCCc1cccnc1)N1CCC(C=C(c2ccccc2)c2ccccc2)CC1`, the result in assay [1], in [2], in assay [3], in [4], in assay [6] and in [7] was inactive. The outcome in [9] and in assay [8] was inactive.
On to `Cn1c(=O)c2c(ncn2C)n(C)c1=O`, for which the result in assay [1], in assay [2], in assay [3], in assay [4], in assay [5] and in assay [6] was inactive. Moreover, the molecule was called inactive in assay [7], in assay [9] and in [8].
For the molecule `CC(C)(O)c1coc(S(=O)(=O)NC(=O)Nc2c3c(cc4c2CCC4)CCC3)c1`, the result in [1], in [2], in assay [3], in assay [4], in assay [5] and in [6] was inactive. Moreover, the outcome in [7], in assay [9] and in assay [8] was inactive.
As for `O=C(O)c1cccc(N(Cc2cccnc2)c2ccc(OC(F)F)c(OC(F)F)c2)c1`, the result in assay [1], in assay [2], in assay [3], in assay [4], in [5] and in assay [7] was inactive. Besides, the molecule was classed as inactive in assay [8].
Regarding `CC(C)CC(C)(O)C#CC(C)(O)CC(C)C` (configuration not stated), the molecule was called inactive in assay [1], in [2], in [3] and in assay [4].
Regarding `O=c1[nH]c2ccc(S(=O)CCN3CCC(Cc4ccc(F)cc4)CC3)cc2o1` (configuration not stated), the molecule was classed as inactive in assay [1], in [2], in [3], in [4], in assay [5] and in [7]. The result in [9] and in [8] was inactive.
For the molecule `Cc1ccc(C)c(O)c1`, the molecule was called inactive in assay [1], in [2], in [3], in assay [4], in assay [5] and in assay [6]. For the same molecule, the molecule was called inactive in assay [7], in assay [9] and in assay [8].
As to `CCCN(C1CCN(C(=O)C2CCNCC2)CC1)[C@@H]1CCc2ccc(OC)cc2C1`, the result in [1], in assay [2], in [3], in assay [4], in assay [5] and in [7] was inactive. For the same molecule, the outcome in assay [9] and in assay [8] was inactive.
On to `Cn1c(=O)cc(Oc2ccc(F)cc2F)c2cnc(NCC(C)(C)O)nc21`, for which the result in assay [1], in assay [2], in assay [4], in assay [5], in assay [7] and in assay [9] was inactive. Further, the molecule was classed as inactive in assay [8]. Besides, the AC50 in [3] is 10.3 µM (active).
For the molecule `On1ccccc1=S`, the molecule was called inactive in assay [1], in [2], in assay [4], in assay [5], in assay [6] and in assay [7]. Further, the result in [9] and in [8] was inactive. In assay [3], the half-maximal activity concentration (AC50) was 0.0293 µM (active).
